Experimental findings from the antibiotic and cytotoxicity screens of Wong et al. (2023) are described below.

About 1,500 (3.8%) of roughly 39,000 compounds were called active. The full list was thinned out, with actives kept by preference.

The subject of the test is HSkMC (human skeletal muscle cells). Kind of test: cytotoxicity call (relative viability < 0.9). Particulars: 10 µM.
Consider `C[C@H]1CN([C@@H](C)CO)C(=O)c2cc(NS(=O)(=O)c3ccc(F)cc3)ccc2O[C@@H]1CN(C)Cc1ccc(-c2ccccc2)cc1`, for which the cytotoxicity call was “inactive”.
With `COc1ccc(C#Cc2ccc3c(c2)[C@]2(C(=O)N3)[C@H](C(N)=O)[C@H]3C(=O)O[C@H](c4ccccc4)[C@H](c4ccccc4)N3[C@@H]2c2ccccc2OCCO)cc1`, the cytotoxicity call was “active”.
Take `C=CC[C@H](CC(=O)NCCO)C(=O)N[C@@H](COC(=O)[C@@H](CC=C)CC(=O)OC(C)(C)C)Cc1c[nH]c2ccccc12`: the cytotoxicity call was “inactive”.
Next, `COc1ccc2c3c([nH]c2c1)[C@H](CO)N(C[C@]13CCN(CC1)C(=O)c1ccncc1)C(=O)c1ccncc1`: “inactive”; `Cc1noc(C)c1CC(=O)N1CCCC[C@@H]1CCOc1cccc(CN(C)Cc2cccc3cccnc23)c1`: “inactive”.
For the compound `C[C@@H]1CCCCO[C@@H](CN(C)Cc2ccc(Cl)c(Cl)c2)[C@@H](C)CN([C@H](C)CO)C(=O)c2cc(NS(=O)(=O)c3ccc(F)cc3)ccc2O1`, the cytotoxicity call is “inactive”.
Consider `OC[C@H]1CC[C@@H]2O[C@H](CCc3ccc(C#Cc4ccccc4)cc3)[C@H](n3cc(-c4ccccc4)nn3)C[C@@H]2O1`, for which the cytotoxicity call was “active”.
With `O=C(CCC(=O)N1CCOCC1)Nc1c(F)c(F)nc(N2CCOCC2)c1F`, the cytotoxicity call is “inactive”.
The entry for `CN(C)C1CCN(C(=O)c2cnc(-c3noc4cc(-c5cccc(C(F)(F)F)c5)ccc34)s2)CC1` is “active”; for `C[C@@H]1CN([C@@H](C)CO)C(=O)Cc2cc(NC(=O)Cn3cnnn3)ccc2O[C@@H]1CN(C)C(=O)Nc1cccc2ccccc12` it is “inactive”.
As for `O=C(O)CC(O)(CC(=O)O)C(=O)O.[LiH].[LiH].[LiH]`, the cytotoxicity call is “inactive”.
For `C[C@H]1CN([C@@H](C)CO)C(=O)Cc2cc(NC(=O)Nc3ccc(C(F)(F)F)cc3)ccc2O[C@H]1CN(C)Cc1ccc(-c2ccccc2)cc1`, the cytotoxicity call is “active”.
For the compound `C[C@H]1CN([C@@H](C)CO)C(=O)Cc2cc(NC(=O)Nc3cccc4ccccc34)ccc2O[C@H]1CN(C)C(=O)Nc1cccc2ccccc12`, the cytotoxicity call is “inactive”.
Next, `CO[C@@H]1[C@H](O[P@@](=O)(OC[C@H]2O[C@@H](n3cnc4c(N)ncnc43)C[C@@H]2O)SCOC(=O)OC(C)C)[C@@H](CO)O[C@H]1n1ccc(=O)[nH]c1=O`: “inactive”.
